Bioassay records deposited in PubChem BioAssay by several laboratories.
PriA SSB inh – inhibitors of Klebsiella pneumoniae PriA binding to SSB C-terminal tail, primary screen, biochemical, AlphaScreen; PriA–SSB C-terminal tail interaction (Klebsiella pneumoniae); AlphaScreen SSBct-PriA binding, biotinylated peptide; inhibition, % at 33 µM; 430,000 tested, 0.6% active; AID 1272365, 2023; in the data active = inhibition mostly above about 37%, no sharp cut-off; inactive = mostly below about 20%
Mtb hypoxia rep – PubChem AID 1159583; M. tuberculosis hypoxia-regulated fluorescent reporter, fluorescence; fluorescence inhibition, % (test concentration not listed); 300,000 tested, 0.1% active; in the data active = fluorescence inhibition mostly above about 23%, no sharp cut-off; inactive = mostly below about 17%
Vc quorum ag – inducers of Vibrio cholerae quorum light production without autoinducers, primary screen, BH1578 luxS cqsA deficient, single point. AID 588436, 2011. 350,000 tested, 0.16% active. activation, % at 18.7 µM. V. cholerae BH1578 lux reporter, luminescence, 6 h; in the data active = activation mostly above about 9.7%, no sharp cut-off
MazF activator – activators of E. coli MazEF toxin-antitoxin RNase, primary screen, biochemical, fluorescence, uHTS | FAM/BHQ RNA-DNA oligo cleavage fluorescence, 5 h | activation, % at 20 µM | 350,000 tested, 0.32% active; in the data active = activation above about 50%
Target sequence (P0AE70 whole entry, looked up): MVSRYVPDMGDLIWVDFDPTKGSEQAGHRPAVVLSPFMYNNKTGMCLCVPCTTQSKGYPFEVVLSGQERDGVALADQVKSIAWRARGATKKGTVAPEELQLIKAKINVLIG
A number is an active result. Most compounds without a hit are left out; they make up all but 0.94% or so of the library.

How did CCCCCc1cc(=O)oc2c(C(CCN3CCCC(C)C3)c3ccc(N(C)C)cc3)c(OC)cc(OC)c12 (stereo not drawn) do in these assays?
PriA SSB inh: 90; Vc quorum ag: inactive; MazF activator: inactive

What do the screens show for `c1ccc(-n2c(SCc3nc(-c4cccs4)no3)nnc2-c2ccco2)cc1`?
PriA SSB inh: 87.3; Mtb hypoxia rep: inactive; Vc quorum ag: inactive; MazF activator: inactive

Results for COCCCn1c(NS(=O)(=O)c2ccc(C)cc2)c(S(=O)(=O)c2ccc(C)cc2)c2nc3ccccc3nc21 ?
PriA SSB inh: 59.2

What do the screens show for `CC(C)CCn1c(=O)[nH]c2cc(-c3nc(-c4ccc5c(c4)OCO5)no3)ccc2c1=O`?
PriA SSB inh: inactive

Results for O=C(Nc1nnc(-c2ccc3c(c2)OCCO3)o1)c1cccc(NS(=O)(=O)c2ccc(F)cc2)c1 ?
PriA SSB inh: 32

Results for Oc1oc(-c2ccccc2)nc1C=Nc1ccccc1 ?
PriA SSB inh: inactive; Mtb hypoxia rep: inactive; Vc quorum ag: inactive; MazF activator: inactive

Results for O=C(CN1CCCCC1)Nc1ccc(Br)cc1[N+](=O)[O-] ?
PriA SSB inh: inactive; Mtb hypoxia rep: inactive; Vc quorum ag: 47.7; MazF activator: inactive

Results for COc1ccccc1C(=O)Nc1sc2c(c1C(N)=O)CCCC2 ?
PriA SSB inh: inactive; Mtb hypoxia rep: inactive; Vc quorum ag: inactive; MazF activator: inactive

Results for O=C1c2cccc3cccc(c23)C(=O)N1CC1CCN(CC(O)COc2ccc3ccccc3c2)CC1 (stereo not drawn) ?
PriA SSB inh: 45.0; Mtb hypoxia rep: inactive; Vc quorum ag: inactive; MazF activator: inactive

How did COc1ccc(OC)c2sc(NNC(=O)c3ccc(S(=O)(=O)N(C)C)cc3)nc12 do in these assays?
PriA SSB inh: 42.0

How did CC(=O)n1c(C=Nc2ccc(Cl)cc2)c(O)c2ccccc21 do in these assays?
PriA SSB inh: inactive; Mtb hypoxia rep: inactive; Vc quorum ag: inactive; MazF activator: active

Results for O=C(Cc1ccc(-c2ccccc2)cc1)Nc1ccc(CC(=O)NC2CC2)cc1 ?
PriA SSB inh: inactive

How did O=C(Nc1nc(-c2ccccn2)cs1)c1ccc(Cl)cc1 do in these assays?
PriA SSB inh: 73

What do the screens show for `COc1ccc(C)c2sc(N(CCN(C)C)C(=O)CCOc3ccccc3)nc12`?
PriA SSB inh: inactive

How did CC(C)CS(=O)(=O)C1CN(C(=O)c2cc3cc(F)ccc3s2)C1 do in these assays?
PriA SSB inh: inactive

What do the screens show for `Sc1oc(-c2ccccc2)cc1C=Nc1ccccc1`?
PriA SSB inh: 41; Mtb hypoxia rep: inactive; Vc quorum ag: inactive; MazF activator: inactive

Results for C=CCN1C(=O)/C(=C\C=C2\N(C)c3ccccc3C2(C)C)SC1=S ?
PriA SSB inh: inactive; Vc quorum ag: inactive; MazF activator: inactive

What do the screens show for `Cc1ccccc1N/N=C/c1ccc(C#N)cc1`?
Vc quorum ag: 59.9; MazF activator: inactive

What do the screens show for `CNC(=O)c1ccc(S(=O)(=O)NCc2cccnc2)o1`?
PriA SSB inh: inactive

How did O=C(NC(=S)N1CCN(c2ccc(C(F)(F)F)cc2[N+](=O)[O-])CC1)c1cccs1 do in these assays?
PriA SSB inh: 51; Mtb hypoxia rep: inactive; Vc quorum ag: inactive; MazF activator: inactive

What do the screens show for `COc1ccc(NS(=O)(=O)c2ccc(N3CCOCC3)c(N)c2)cc1`?
PriA SSB inh: inactive; Mtb hypoxia rep: 28.5; Vc quorum ag: inactive; MazF activator: inactive

How did CN(C)c1ccc(N=Cc2nc(-c3ccccc3)oc2O)cc1 do in these assays?
PriA SSB inh: inactive; Vc quorum ag: inactive; MazF activator: 245.9

What do the screens show for `O=C(CCC(=O)c1ccccc1)NCC#CCOc1cccc(C(F)(F)F)c1`?
PriA SSB inh: inactive

What do the screens show for `Brc1ccc2c(c1)C(c1cccnc1)=NNC(c1cccs1)=N2`?
PriA SSB inh: 53; Mtb hypoxia rep: inactive; Vc quorum ag: inactive; MazF activator: inactive

What do the screens show for `CSc1nc2ccc(NC(=O)c3ccn(C)n3)cc2s1`?
PriA SSB inh: inactive

How did CC1(C)Cc2ccccc2C(CCl)=N1 do in these assays?
PriA SSB inh: 45

How did Cc1ccc(N=C2NC(=O)/C(=C/c3cccs3)S2)cc1C do in these assays?
PriA SSB inh: inactive; Mtb hypoxia rep: inactive; Vc quorum ag: inactive; MazF activator: 54

How did O=C1C(=Cc2cccn2-c2ccccc2)C(=O)c2ccccc21 do in these assays?
PriA SSB inh: inactive; Mtb hypoxia rep: inactive; Vc quorum ag: inactive; MazF activator: 242

Results for COc1ccc(OC)c(C2C(=C(O)c3cnn(-c4ccccc4)c3C)C(=O)C(=O)N2CCN(C)C)c1 (stereo not drawn) ?
PriA SSB inh: inactive

How did O=C(COC(=O)/C=C/c1ccccc1)NC1CCCCC1 do in these assays?
PriA SSB inh: inactive; Mtb hypoxia rep: inactive; Vc quorum ag: inactive; MazF activator: inactive

What do the screens show for `Cc1c(C(=O)Nc2nc(-c3ccccn3)cs2)oc2ccccc12`?
PriA SSB inh: 69; Mtb hypoxia rep: inactive; Vc quorum ag: inactive; MazF activator: inactive

How did COc1ccc(N2CCn3c2nc2c3c(=O)n(CCc3ccccc3)c(=O)n2C)c(OC)c1 do in these assays?
Mtb hypoxia rep: inactive

Results for O=C(Nc1cc(Sc2ccccn2)cc([N+](=O)[O-])c1)c1ccc(Cl)cc1 ?
PriA SSB inh: inactive; Vc quorum ag: inactive; MazF activator: inactive

How did CCCCN(C(=O)CSc1nnc(-c2ccco2)o1)c1c(N)n(Cc2ccccc2)c(=O)[nH]c1=O do in these assays?
PriA SSB inh: inactive; Mtb hypoxia rep: inactive; Vc quorum ag: inactive; MazF activator: inactive

How did O=C(Nc1ccc(S(=O)(=O)Nc2nccs2)cc1)c1ccc([N+](=O)[O-])s1 do in these assays?
PriA SSB inh: inactive

How did O=C(Nc1nc(-c2cccs2)cs1)C1CCCCN1S(=O)(=O)c1cccs1 (stereo not drawn) do in these assays?
PriA SSB inh: inactive

Results for CO/N=C/c1ccc(N2CCN(C)CC2)c([N+](=O)[O-])c1 ?
PriA SSB inh: active

How did Cc1cc(I)ccc1NC(=O)CSc1cccc2cccnc12 do in these assays?
PriA SSB inh: inactive

What do the screens show for `Cc1ccc(S(=O)(=O)c2c(C)cc(C)n(CC(=O)NCc3ccc4c(c3)OCO4)c2=O)cc1C`?
PriA SSB inh: inactive

What do the screens show for `COc1ccc(-c2cn3c(CCC(=O)Nc4ccc5c(c4)OCO5)csc3n2)cc1`?
PriA SSB inh: 38.0

What do the screens show for `COc1cc2[nH]c(=S)n(-c3ccccc3)c(=O)c2cc1OC`?
PriA SSB inh: inactive; Mtb hypoxia rep: inactive; Vc quorum ag: inactive; MazF activator: inactive

What do the screens show for `c1ccc(-c2nc(-c3ccccn3)c(-c3ccccn3)nc2-c2ccccn2)nc1`?
PriA SSB inh: inactive
